Measurements published in paper PMC7819943, “Rice protein-binding microarrays: a tool to detect cis-acting elements near promoter regions in rice”.
Over roughly 39,000 sequences, “fluorescence intensity (a.u.)” has its median near 4,300; the highest 2% begin near 39,000. The full list was thinned out, with the highest values kept by preference.

The sequences below were run against T1, OsSMF1 (Oryza sativa, UniProt Q6ZLB0 1-436) (assay: protein-binding microarray (RPBM); PBS, 2% BSA, 51.3 ng/ul salmon testes DNA, 50 uM zinc acetate, 200 nM TF, 25 C, 1 h; high values mean tight binding). Settings: protein: recombinant; tags: N-terminal polyhistidine and DsRed monomer fusion (pET32a); chain copies: 2; label: CyDye5-dUTP incorporated in the synthesized complementary strand; 3' TTTTT single-stranded linker to array surface; dsDNA, one strand shown.
T1 sequence: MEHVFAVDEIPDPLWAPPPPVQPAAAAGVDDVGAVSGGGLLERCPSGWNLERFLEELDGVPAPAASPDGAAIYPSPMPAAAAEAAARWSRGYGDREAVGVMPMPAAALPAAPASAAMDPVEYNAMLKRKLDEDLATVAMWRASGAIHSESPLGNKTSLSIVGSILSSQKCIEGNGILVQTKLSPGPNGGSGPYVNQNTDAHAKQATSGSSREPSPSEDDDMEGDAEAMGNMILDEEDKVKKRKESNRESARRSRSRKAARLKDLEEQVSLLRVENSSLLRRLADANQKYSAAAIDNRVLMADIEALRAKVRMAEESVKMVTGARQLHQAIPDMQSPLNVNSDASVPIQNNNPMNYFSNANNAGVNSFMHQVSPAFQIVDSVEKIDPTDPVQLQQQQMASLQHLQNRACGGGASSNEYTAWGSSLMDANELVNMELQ
Method in brief: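 In PBS with 2% BSA, salmon testes DNA and 50 µM zinc acetate, 200 nM protein was incubated on a custom Agilent array at 25 °C for 1 h and then washed off. The array had been made double-stranded by primer extension with Cy5-dUTP and blocked with 2% BSA. The proteins were transcription factors fused N-terminally to polyhistidine and DsRed, expressed in E. coli BL21-CodonPlus and purified on Ni–NTA. The binding signal is per-feature fluorescence intensity (arbitrary units) from an Axon 4000B scanner.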

Sequence | binding signal
CTCCTCTCCCGCGCGCCACGCCCTCCCTCCCCTTCCCCTTCGGAGTCACCTAGTGCAG | 4060 fluorescence intensity (a.u.)
GAAGTGGTTCTGCACTGTGATTTGAAGCCTAGCAACGTGCCGGAGTCACCTAGTGCAG | 35800 fluorescence intensity (a.u.)
CCGCGCCACCTCATGCCGTGACGTGCAGATCCCCTCCTCCCGGAGTCACCTAGTGCAG | 7890 fluorescence intensity (a.u.)
TATTTAAGTCAGTACTAAAGCACACATGTACAAATTTTACCGGAGTCACCTAGTGCAG | 4160 fluorescence intensity (a.u.)
AAAGCCTCGCCGCCATCTCTCTCCACCACCCAAAATTTCTCGGAGTCACCTAGTGCAG | 35600 fluorescence intensity (a.u.)
TTGTGGTACGATACTAGTACTACTAGTAGACTAGTAGCAGCGGAGTCACCTAGTGCAG | 3260 fluorescence intensity (a.u.)
TTCCCCTTCCGCGACTGCGAGCTTCTCCGCCGCCGCCGCCCGGAGTCACCTAGTGCAG | 3160 fluorescence intensity (a.u.)
TCTCCCCTCTCCTTCCTCCTCTCCTTTCCCCTCCTCTCTTCGGAGTCACCTAGTGCAG | 17100 fluorescence intensity (a.u.)
ACCTGTTGTACTTAGTTACGGCGACACGTTTGCATCAGGCCGGAGTCACCTAGTGCAG | 6860 fluorescence intensity (a.u.)
AAAATAATTAAAATAGTACGAGTAGATTCACACAAGATCTCGGAGTCACCTAGTGCAG | 39900 fluorescence intensity (a.u.)
AATCAAACTTTCAATTTTAGCGTGAACTAAACACACCCTTCGGAGTCACCTAGTGCAG | 3680 fluorescence intensity (a.u.)
TTAGCTAGACTACAGCTCTAGTAGAGCTGTAGAGGTAGAGCGGAGTCACCTAGTGCAG | 44000 fluorescence intensity (a.u.)
ATTCACAGGCCTTTCTTAATTAAAACGGTAGATGGAGCAACGGAGTCACCTAGTGCAG | 28400 fluorescence intensity (a.u.)
TCTCTCTCTCTCTCGCCATCGTCACTGCGGCTGCTGCTGCCGGAGTCACCTAGTGCAG | 3810 fluorescence intensity (a.u.)
AGAAAAGAAAACGCGGCAATAAACAATGACACGGCCTGTCCGGAGTCACCTAGTGCAG | 4200 fluorescence intensity (a.u.)
ATATTCATATGACATGACACGTAAATGTCACGTAGGATATCGGAGTCACCTAGTGCAG | 3700 fluorescence intensity (a.u.)
ACACTGTTCACCATGATCCACGTATATATGTGACGAAAATCGGAGTCACCTAGTGCAG | 4560 fluorescence intensity (a.u.)
TTAGTTTTATATAAAATGTGTCACATGATAATAGTAGTACCGGAGTCACCTAGTGCAG | 3870 fluorescence intensity (a.u.)
AAGCCTAAAACCTCCCCATCCACGTCACCCATCCTCCTCCCGGAGTCACCTAGTGCAG | 22300 fluorescence intensity (a.u.)
ACATGTGTTCACGCGTGTGTATCTTCTACTCCCTCCGTTTCGGAGTCACCTAGTGCAG | 43200 fluorescence intensity (a.u.)
ACTATAATTCATGGGATTATGTGCCAGCAGTCATAATATCCGGAGTCACCTAGTGCAG | 3180 fluorescence intensity (a.u.)
ATCCACCGCTGAGTCCCAGACGAGCGAGGGCCAGATCATCCGGAGTCACCTAGTGCAG | 3410 fluorescence intensity (a.u.)

Sequence | binding signal
TTACAAACAACGCCTTGCATGATTGCATCATCGCCCTAAACGGAGTCACCTAGTGCAG | 4300 fluorescence intensity (a.u.)
TTAAATGCACCCCTACTCAACCCCTCAATCGACGTGTTGGCGGAGTCACCTAGTGCAG | 4180 fluorescence intensity (a.u.)
GAGCGCGAGCTGCTCTCCTCTCCTCCCGCCCCGCGTCGCCCGGAGTCACCTAGTGCAG | 11500 fluorescence intensity (a.u.)
CACGTGTTTTCTCGATGTCCACGTGGTGATGTGGAATTGTCGGAGTCACCTAGTGCAG | 14800 fluorescence intensity (a.u.)
GGTGACAATTGTCATTTGCTCAGCAACTAACATTACTAAACGGAGTCACCTAGTGCAG | 18200 fluorescence intensity (a.u.)
ATGACGATGGTTAATCCAAATAACATATTGGCCCGGGTTCCGGAGTCACCTAGTGCAG | 49900 fluorescence intensity (a.u.)
ATCCTGTCACGGTCAGCCACGTCGCGGAGGGCAGTGCGACCGGAGTCACCTAGTGCAG | 4580 fluorescence intensity (a.u.)
ACATGGACTGTGGTGTGGTACACACACGGTATGTCAGAGCCGGAGTCACCTAGTGCAG | 3220 fluorescence intensity (a.u.)
GCATGGCGCCGCCATCTCGGATTCGCCGTAGTGTCTCCGCCGGAGTCACCTAGTGCAG | 35300 fluorescence intensity (a.u.)
TGACTCAGTATCGATCTGACGTGGCGCTTACGTGGCAATTCGGAGTCACCTAGTGCAG | 48000 fluorescence intensity (a.u.)
TTCTTCCTCCGTCAGTTCATCATCTCTCTGTGTGTGTTTTCGGAGTCACCTAGTGCAG | 3570 fluorescence intensity (a.u.)
GGCTAGCGTACAGGTTAAAACGTGTCGGAATCGTCAGCGCCGGAGTCACCTAGTGCAG | 4110 fluorescence intensity (a.u.)
TCCTGTCCTTCTTTCTCTTCAAGTCCTTCCTCTTCACTCCCGGAGTCACCTAGTGCAG | 65500 fluorescence intensity (a.u.)
TCCTCCATCGCCGCCTTCACCGAGTCACCGCCCGTCATCCCGGAGTCACCTAGTGCAG | 3380 fluorescence intensity (a.u.)
GCCTAACCCTAACCCTAGCCGCCACCGCTCAACCGCCTCCCGGAGTCACCTAGTGCAG | 65100 fluorescence intensity (a.u.)
TGTGTACGTCACATCCTAATTAACATCAACTTGATAAAATCGGAGTCACCTAGTGCAG | 7900 fluorescence intensity (a.u.)
TTATTATTATTGGATGGTTAGATGACAAATCCAACCTCACCGGAGTCACCTAGTGCAG | 3640 fluorescence intensity (a.u.)
TGGTATGAATGGATAATTTGTTTCTGTCTTATGTGTTGCTCGGAGTCACCTAGTGCAG | 3150 fluorescence intensity (a.u.)
GAAGAATCGGCCCAACGACCAAGAGGGAGTCAAAATAGACCGGAGTCACCTAGTGCAG | 22600 fluorescence intensity (a.u.)
ACCTTCATTGGATCTGCCTCCCTGCAAGCCTCTGCCTCAACGGAGTCACCTAGTGCAG | 43300 fluorescence intensity (a.u.)
GAGAGAGTGTAGGTTGCCGATGACGTTCCAAATATTGATCCGGAGTCACCTAGTGCAG | 4490 fluorescence intensity (a.u.)
